In PubChem BioAssay AID720597 (Broad Institute, 2013):
Results with a measured potency or affinity are listed apart. The source made the active and inactive calls.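 How the source made its calls: active means fitted half-maximal dose no more than twice the top valid tested dose, for compounds that lower signal; inconclusive means fit invalid, or curve flat with activity between -70 and -30; inactive means potency past limit, curve flat within ±30, or signal increasing.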

target: NAD-dependent protein deacylase sirtuin-5, mitochondrial (Homo sapiens) (UniProt Q9NXA8); experiment: SIRT5 deacylase inhibitors, dose response, biochemical, fluorescence imaging, cherry-pick, set 6 (AID 720597); conditions: Purified SirT5, succinyl-peptide-AMC/trypsin fluorescence; series mostly up to 15 µM;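 further: lower AMC signal can also come from blocking the trypsin step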
Sequence (Q9NXA8 whole entry, looked up): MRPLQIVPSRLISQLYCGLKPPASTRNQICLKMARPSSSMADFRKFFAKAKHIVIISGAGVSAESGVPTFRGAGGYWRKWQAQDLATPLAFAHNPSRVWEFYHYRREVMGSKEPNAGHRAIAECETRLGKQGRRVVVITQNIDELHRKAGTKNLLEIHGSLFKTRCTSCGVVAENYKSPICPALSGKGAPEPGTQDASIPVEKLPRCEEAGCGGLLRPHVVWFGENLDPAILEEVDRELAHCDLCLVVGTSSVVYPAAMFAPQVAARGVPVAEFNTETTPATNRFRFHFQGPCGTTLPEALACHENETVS

outcome, inactive:
O=C(c1cccnc1)N1CCCCN2[C@H](CO)[C@@H](c3ccc(C#Cc4ccccn4)cc3)[C@@H]2C1
CN(C)C(=O)c1cccc(-c2ccc([C@H]3[C@H](CO)N4CCCCN(S(C)(=O)=O)C[C@@H]34)cc2)c1
Cc1ccccc1S(=O)(=O)N1CCCCN2[C@H](CO)[C@@H](c3ccc(-c4ccccc4)cc3)[C@H]2C1
COc1ccc(S(=O)(=O)N(C)C[C@@H]2OCCCC[C@@H](C)Oc3ccc(NC(=O)Nc4ccc(C(F)(F)F)cc4)cc3C(=O)N([C@@H](C)CO)C[C@@H]2C)cc1
C[C@@H]1CN([C@H](C)CO)C(=O)c2cc(C#CC(C)(C)O)cnc2O[C@H]1CN(C)C(=O)CC1CC1
O=C(NCC[C@@H]1CC[C@H](NC(=O)C2CC2)[C@H](CO)O1)c1cc(Cl)cc(Cl)c1
C[C@@H]1CN([C@H](C)CO)C(=O)c2cc(NS(=O)(=O)c3ccc(F)cc3)ccc2O[C@@H](C)CCCCO[C@@H]1CN(C)S(=O)(=O)c1ccc(Cl)cc1
Cc1noc(C)c1NC(=O)Nc1ccc2c(c1)C(=O)N([C@H](C)CO)C[C@H](C)[C@@H](CN(C)C(=O)Nc1ccc(C(F)(F)F)cc1)OCCCC[C@H](C)O2
CCCC(=O)Nc1ccc2c(c1)OC[C@@H](C)N(Cc1ccccc1)C[C@H](C)[C@H](OC)CN(C)C2=O
CC(C)CC#Cc1ccc2c(c1)O[C@H](CN(C)C(=O)NC1CCCC1)[C@@H](C)CN([C@@H](C)CO)S2(=O)=O
COCC(=O)NC[C@H]1N[C@H](CO)[C@@H]1c1ccc(C2=CCCCC2)cc1
